Screening data deposited in PubChem BioAssay by several laboratories.
The list is not random: actives were taken first. Their share in the collection is about 2.9%.
Rtt109 HAT inh = inhibitors of Candida albicans Rtt109/Vps75 histone acetyltransferase. Q5AAJ8. purified Rtt109/Vps75, ThioGlo CoA-SH fluorescence, 4 h. hit rate 0.16% among 330,000. inhibition, % at 34.9 µM;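 active = inhibition of at least 50% in every replicate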
Myeloid diff 2 = myeloid differentiation induction | ER-HoxA9 myeloid progenitors, lysozyme-GFP differentiation, flow cytometry | calls only at 10 µM | hit rate 1% among 360,000 | AID 624256;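 active = normalized GFP-positive differentiation at or above the plate's own cutoff, the solvent-only control mean plus 3 SD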;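 note: cells exposed to compound for four days before flow analysis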
ABHD5 PLIN5 PPI = ABHD5-PLIN5 protein interaction inhibition; hit rate 0.78% among 360,000; AID 602281; inhibition, % at 4 µM; Split G. princeps luciferase complementation, luminescence, 4 h;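 active = inhibition above the mean inhibition across every tested compound plus 3 SD, cut at about 22% in these data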
Target sequence (Q00G26 whole entry, looked up): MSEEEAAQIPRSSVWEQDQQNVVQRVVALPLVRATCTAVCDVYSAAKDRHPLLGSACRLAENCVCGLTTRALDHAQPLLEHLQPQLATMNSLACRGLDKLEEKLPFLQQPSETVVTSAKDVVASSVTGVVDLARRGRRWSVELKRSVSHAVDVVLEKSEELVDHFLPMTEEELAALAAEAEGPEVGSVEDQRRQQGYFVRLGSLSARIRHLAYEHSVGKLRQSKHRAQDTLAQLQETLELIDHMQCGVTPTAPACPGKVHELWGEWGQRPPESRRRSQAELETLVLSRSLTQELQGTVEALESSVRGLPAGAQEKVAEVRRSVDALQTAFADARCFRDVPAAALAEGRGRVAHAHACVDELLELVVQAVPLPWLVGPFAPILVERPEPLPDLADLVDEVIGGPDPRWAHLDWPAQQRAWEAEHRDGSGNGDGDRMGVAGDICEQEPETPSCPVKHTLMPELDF
Target sequence (Q8WTS1 whole entry, looked up): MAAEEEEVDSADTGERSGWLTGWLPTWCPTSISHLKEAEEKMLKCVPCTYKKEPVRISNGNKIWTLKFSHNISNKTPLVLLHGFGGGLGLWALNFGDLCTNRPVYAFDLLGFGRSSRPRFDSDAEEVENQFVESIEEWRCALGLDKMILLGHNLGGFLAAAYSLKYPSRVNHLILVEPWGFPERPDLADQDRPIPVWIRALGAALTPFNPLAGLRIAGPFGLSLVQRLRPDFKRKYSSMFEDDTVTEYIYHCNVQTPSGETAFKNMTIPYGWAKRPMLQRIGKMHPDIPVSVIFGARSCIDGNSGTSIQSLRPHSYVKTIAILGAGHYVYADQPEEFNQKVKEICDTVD
sPLA2-III inh = Inhibits HGIII-sPLA2 liposome hydrolysis, primary screen; Q9NZ20; QFRET BODIPY PC-A2 liposome hydrolysis, fluorescence; inhibition, % at 12.2 µM; hit rate 0.56% among 370,000;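 active = inhibition above mean plus 3 SD of compounds lying within the high and low control bounds, cut at about 19% in these data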
DAGLB inhibitor = diacylglycerol lipase beta (human) inhibition; Q8NCG7; HEK293T DAGLB membrane lysate, EnzChek fluorogenic substrate; inhibition, % at 5.17 µM; hit rate 0.059% among 340,000; AID 504411; in the data active = inhibition above about 34%
H9c2 protect = protects H9c2 cardiomyocytes from peroxide injury | H2O2 injury protection, ATPLite, 2 h | protection from H2O2 cell death, % at 20 µM | hit rate 0.63% among 360,000 | AID 588492;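 active = compounds giving at least 50% protection of heart cells from peroxide-induced death in the single-dose screen, raw or plate-pattern-corrected value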
sPLA2 confirm = human GIII-sPLA2 inhibition, confirmation; hit rate 34% among 2,000; AID 743280; shares compounds with sPLA2-III inh; inhibition, % at 12.2 µM; recombinant hGIII-sPLA2, BODIPY PC-A2 QFRET fluorescence;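 active = mean inhibition across triplicates above the hit cutoff set in the earlier primary screen, cut at about 19% in these data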
535nm interf = counter-screen for HGIII-sPLA2 inhibitors: 535nm fluorescence interference; hit rate 8.5% among 2,000; shares compounds with sPLA2-III inh; BODIPY FL product fluorescence interference, QFRET; inhibition, % at 12.2 µM;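 active = average inhibition above the solvent-only control mean plus 3 SD, cut at about 6% in these data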
535nm interf DR = interferes with 535nm fluorescence in dose response counter-screen; BODIPY FL product fluorescence interference, cell-free; IC50, µM; 240 tested, under 10 active; shares compounds with sPLA2-III inh;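 active = IC50 at or below 10 µM; inactive = IC50 above 10 µM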
Each line names hits and unclear results; the compound was inactive in the other large screens (follow-up assays come after a bar, where shown).

CC(C)(C)c1ccc(CNc2nc(-c3ccccn3)nnc2-c2ccccc2)cc1	sPLA2-III inh 39.5 (no result: Rtt109 HAT inh, Myeloid diff 2, ABHD5 PLIN5 PPI, DAGLB inhibitor, H9c2 protect) | sPLA2 confirm inactive | 535nm interf inactive
O=C(Cn1ccc2ccccc2c1=O)NCCC(=O)N1CCN(c2cccc(Cl)c2)CC1	none
CN(CC(=O)Nc1ccc(F)cc1)C(=O)COC(=O)CN1C(=O)NC2(CCCC2)C1=O	none
Cc1[nH]c2ccc(-c3n[nH]c(=S)n3C)cc2c1C	sPLA2-III inh 21.0 | sPLA2 confirm 26.4 | 535nm interf inactive
Cc1nc(SCC(=O)N2CCNC2=O)c2ccccc2n1	none
Cn1c(NCc2cccnc2)nc2c1c(=O)n(Cc1ccccc1F)c(=O)n2C	none
Cc1cccc2sc(NNC(=O)c3ccc(S(=O)(=O)N4CCc5ccccc5C4)cc3)nc12	ABHD5 PLIN5 PPI 23.3, sPLA2-III inh 40.8 | sPLA2 confirm 42.5 | 535nm interf 7.8
COc1ccc(Cl)cc1C(Nc1cccnc1)c1ccc2cccnc2c1O (stereo unspecified)	ABHD5 PLIN5 PPI 23.0, sPLA2-III inh 31.4 | sPLA2 confirm 35.0 | 535nm interf inactive | 535nm interf DR inactive
O=c1oc(-c2ccc(Cl)c(Cl)c2)nn1-c1ccc(C(F)(F)F)cn1	sPLA2-III inh 30.3 (no result: Rtt109 HAT inh, DAGLB inhibitor) | sPLA2 confirm 22.9 | 535nm interf 7.8
Cc1cccc2sc(NNC(=O)c3ccc(S(=O)(=O)N4CCCC(C)C4)cc3)nc12 (stereo unspecified)	sPLA2-III inh 33.7 | sPLA2 confirm 38.5 | 535nm interf inactive | 535nm interf DR inactive
CSc1nnc(-c2cccn(Cc3cccc(Cl)c3)c2=O)o1	none
Cc1nn(C)c(C)c1NC(=O)C12CC3CC(CC(C3)C1)C2	none
O=C(Nc1nnc(-c2ccccc2F)s1)C1CCN(S(=O)(=O)c2ccc(Cl)cc2)CC1	sPLA2-III inh 23.1 | sPLA2 confirm inactive | 535nm interf inactive
Cc1c(NC(=S)N/N=C\c2ccccc2O)c(=O)n(-c2ccccc2)n1C	sPLA2-III inh 34 | sPLA2 confirm inactive | 535nm interf inactive
Cc1ccccc1-c1cccc2c3c([nH]c12)[C@@H]1C[C@H]2[C@@H](C(=O)N1CC3)[C@H](C)ON2C	none (no result: Rtt109 HAT inh, Myeloid diff 2, ABHD5 PLIN5 PPI, DAGLB inhibitor, H9c2 protect)
CCN(CC(=O)NCC1CCCO1)S(=O)(=O)c1ccc(Cl)cc1 (stereo unspecified)	none
COc1ccc(C(=O)CC2SC(N)=NC2=O)cc1 (stereo unspecified)	none
CCCCNC(=O)C1C2C=CC3(CN(Cc4ccc(C)cc4)C(=O)C13)O2 (stereo unspecified)	none
CCCn1c(O)c(N=NC(=O)c2ccco2)c2ccccc21	sPLA2-III inh 20.9 | sPLA2 confirm inactive | 535nm interf inactive
CCCCc1n[nH]c(=S)n1Cc1ccc(Cl)cc1	sPLA2-III inh 19.6 | sPLA2 confirm 25.8 | 535nm interf inactive
CCCNC(=O)CN(c1cccc(F)c1)S(C)(=O)=O	sPLA2-III inh 19.7 | sPLA2 confirm inactive | 535nm interf inactive
COc1cccc(-c2n[nH]c(=S)n2Cc2ccco2)c1	sPLA2-III inh 22.6 | sPLA2 confirm 25.0 | 535nm interf inactive
CCCc1n[nH]c(=S)n1Cc1ccco1	sPLA2-III inh 21.7 | sPLA2 confirm inactive | 535nm interf inactive
COC(=O)c1sccc1NC(=S)Nc1cc(C)cc(C)c1	sPLA2-III inh 23 | sPLA2 confirm inactive | 535nm interf inactive
CCOc1ccc2c(c1)-c1c(ssc1=S)C(C)(C)N2C(=O)c1ccco1	sPLA2-III inh 20.6 | sPLA2 confirm 35.8 | 535nm interf inactive | 535nm interf DR inactive
CC(=O)Nc1ccc(NC(=O)C(Cc2ccccc2)NC(=O)C2CCC(C)CC2)cc1 (stereo unspecified)	sPLA2-III inh 24.7 | sPLA2 confirm inactive | 535nm interf inactive
CC(=O)c1cccc(NC(=O)C2=CN3CCS(=O)(=O)N=C3C=C2)c1	sPLA2-III inh 20 | sPLA2 confirm inactive | 535nm interf inactive
Cc1cc(NC(=S)N(CCN2CCCCC2)Cc2ccco2)ccc1Cl	none
COc1ccc(Br)cc1CN(C)C(C)C(=O)Nc1cc([N+](=O)[O-])ccc1OC (stereo unspecified)	sPLA2-III inh 19.8 | sPLA2 confirm inactive | 535nm interf inactive
COC(=O)c1sccc1NC(=S)Nc1cccc(F)c1	sPLA2-III inh 19 | sPLA2 confirm inactive | 535nm interf inactive
CCOC(=O)CCNC(=O)N1CCCC(CCC(=O)N(C)CCc2ccccn2)C1 (stereo unspecified)	sPLA2-III inh 24.2 | sPLA2 confirm inactive | 535nm interf inactive
CC(=O)NC1CC2CCCC(C1)N2C(=O)Nc1cccc(Cl)c1 (stereo unspecified)	none
COc1ccc(-n2c(C)nn(C)c2=O)c(OC)c1	none
COC(=O)c1cc2ccsc2n1CC(=O)N1CCCc2ccccc21	none
FC(F)(F)c1cccc(N2CCN(C3CC4CCC3C4)CC2)c1 (stereo unspecified)	sPLA2-III inh 20.2 | sPLA2 confirm inactive | 535nm interf inactive
CC1=CC(C)(C)NC(=S)N1c1ccc(Cl)cc1	sPLA2-III inh 20.2 (no result: Rtt109 HAT inh) | sPLA2 confirm 20.7 | 535nm interf inactive
CC1=CC(C)(C)NC(=S)N1c1cccc2ccccc12	sPLA2-III inh 20.1 | sPLA2 confirm 30.8 | 535nm interf inactive | 535nm interf DR inactive
Cc1cccc2sc(=S)[nH]c12	sPLA2-III inh 24.5 (no result: Rtt109 HAT inh, DAGLB inhibitor) | sPLA2 confirm 20.4 | 535nm interf inactive
COC(=O)c1cc(OC)c(OC)cc1NC(=O)C1CCC(=O)N1S(=O)(=O)c1ccc(C)cc1 (stereo unspecified)	none
CN(C)c1cccc(C(=O)OCC(=O)NC(=O)NCc2ccccc2)c1	none
COc1ccc(N(C(=O)c2cccc(OC)c2OC)C2C=CS(=O)(=O)C2)cc1 (stereo unspecified)	sPLA2-III inh 24 | sPLA2 confirm inactive | 535nm interf inactive
Cc1cc(C)c(C(=O)/C=C/C=C/c2ccccc2)c(=O)[nH]1	none
CCN1CCN(C(=O)C2CC(c3ccc(F)cc3)=NO2)CC1 (stereo unspecified)	none
CCOc1cc(C(=O)Nc2cc(C)ccc2OC)ccc1OCC(=O)N1CCCCC1	none
CC1(C(=O)Nc2cnc3ccccc3c2)CCN1Cc1ccc2c(c1)OCCO2 (stereo unspecified)	none (no result: Rtt109 HAT inh, DAGLB inhibitor)
CCOC(=O)c1c(C)[nH]c(C)c1S(=O)(=O)NCCc1ccc(SC)cc1	none
CN(C)c1ccc(NC(=O)/C=C/c2c(Cl)cccc2Cl)cc1	sPLA2-III inh 30.6 | sPLA2 confirm inactive | 535nm interf 8.4
Clc1ccc(N=NN2CCOCC2)cc1	sPLA2-III inh 19.3 | sPLA2 confirm inactive | 535nm interf inactive
